Assay results taken from the supplement of paper PMC10849652.
About 7,900 targets were measured; listed, in parts, are those with a hit and a random draw of the rest. About 0.6% of all pairs of compound and target were hits. A number with no mark means an inactive call.

Legend:
Assay in all cases: log2 fold change, soluble protein after heating vs DMSO (PISA); higher = thermal stabilisation; K562 cells, 10 uM, 30 min; active = over 0.2 and 3.5 SD of the protein, either way, in both replicates (recomputed)
IRAK-1-4 Inhibitor I = compound: C1COCCN1CCN2C3=CC=CC=C3N=C2NC(=O)C4=CC(=CC=C4)[N+](=O)[O-] [IRAK-1-4 Inhibitor I]
Summary of the method: (§1)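 Thermal stability values are relative to control samples and come from duplicates. They are expressed as log2 fold changes. For measurement, K562 cells (2×10^6 cells/mL) received 10 μM compound for 30 min, and aliquots were heated for 3 min over 48°C-58°C, pooled, and extracted at 4°C in PBS with 0.5% NP-40. Soluble protein, the supernatant after 21,000xg for 90 min, was quantified by TMTpro 16plex LC-MS/MS with equalised channel sums.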

ibrutinib = compound: C=CC(=O)N1CCC[C@@H](n2nc(-c3ccc(Oc4ccccc4)cc3)c3c(N)ncnc32)C1 [ibrutinib]
Summary of the method: as §1

[1] = compound: CC(=O)c1cnc2ccc(-c3cc(Cl)c(O)c(Cl)c3)nc2c1N[C@H]1CC[C@H](CN(C)C)CC1
Summary of the method: as §1

ralimetinib = compound: CC(C)(C)Cn1c(N)nc2ccc(-c3[nH]c(C(C)(C)C)nc3-c3ccc(F)cc3)nc21 [ralimetinib]
Summary of the method: as §1

[2] = compound: CC(C)(O)CC(=O)NCCn1ccc2ncnc(Nc3ccc(Oc4cccc(C(F)(F)F)c4)c(Cl)c3)c21
Summary of the method: as §1

[3] = compound: CC(C)C1=C2N=C(C=C(N2N=C1)NCC3=CC=CC=C3)NCCCCCCN
Summary of the method: as §1

[4] = compound: CC(C)C[C@@H](C=O)NC(=O)[C@H](CC(C)C)NC(=O)[C@H](CC(C)C)NC(=O)OCc1ccccc1
Summary of the method: as §1

pinometostat = compound: CC(C)N(C[C@H]1O[C@@H](n2cnc3c(N)ncnc32)[C@H](O)[C@@H]1O)[C@H]1C[C@@H](CCc2nc3cc(C(C)(C)C)ccc3[nH]2)C1 [pinometostat]
Summary of the method: as §1

[5] = compound: CC1=C(C(CC(=O)N1)C2=CC=C(C=C2)C(F)(F)F)C(=O)NC3=C(C=C4C(=C3)C=NN4)F
Summary of the method: as §1

[6] = compound: CC1=C(C2=C(C=C1)C(=O)C3=CC=CC=C3N2CCCN)C
Summary of the method: as §1

Chain of UniProt O14981 (O14981 whole entry, looked up): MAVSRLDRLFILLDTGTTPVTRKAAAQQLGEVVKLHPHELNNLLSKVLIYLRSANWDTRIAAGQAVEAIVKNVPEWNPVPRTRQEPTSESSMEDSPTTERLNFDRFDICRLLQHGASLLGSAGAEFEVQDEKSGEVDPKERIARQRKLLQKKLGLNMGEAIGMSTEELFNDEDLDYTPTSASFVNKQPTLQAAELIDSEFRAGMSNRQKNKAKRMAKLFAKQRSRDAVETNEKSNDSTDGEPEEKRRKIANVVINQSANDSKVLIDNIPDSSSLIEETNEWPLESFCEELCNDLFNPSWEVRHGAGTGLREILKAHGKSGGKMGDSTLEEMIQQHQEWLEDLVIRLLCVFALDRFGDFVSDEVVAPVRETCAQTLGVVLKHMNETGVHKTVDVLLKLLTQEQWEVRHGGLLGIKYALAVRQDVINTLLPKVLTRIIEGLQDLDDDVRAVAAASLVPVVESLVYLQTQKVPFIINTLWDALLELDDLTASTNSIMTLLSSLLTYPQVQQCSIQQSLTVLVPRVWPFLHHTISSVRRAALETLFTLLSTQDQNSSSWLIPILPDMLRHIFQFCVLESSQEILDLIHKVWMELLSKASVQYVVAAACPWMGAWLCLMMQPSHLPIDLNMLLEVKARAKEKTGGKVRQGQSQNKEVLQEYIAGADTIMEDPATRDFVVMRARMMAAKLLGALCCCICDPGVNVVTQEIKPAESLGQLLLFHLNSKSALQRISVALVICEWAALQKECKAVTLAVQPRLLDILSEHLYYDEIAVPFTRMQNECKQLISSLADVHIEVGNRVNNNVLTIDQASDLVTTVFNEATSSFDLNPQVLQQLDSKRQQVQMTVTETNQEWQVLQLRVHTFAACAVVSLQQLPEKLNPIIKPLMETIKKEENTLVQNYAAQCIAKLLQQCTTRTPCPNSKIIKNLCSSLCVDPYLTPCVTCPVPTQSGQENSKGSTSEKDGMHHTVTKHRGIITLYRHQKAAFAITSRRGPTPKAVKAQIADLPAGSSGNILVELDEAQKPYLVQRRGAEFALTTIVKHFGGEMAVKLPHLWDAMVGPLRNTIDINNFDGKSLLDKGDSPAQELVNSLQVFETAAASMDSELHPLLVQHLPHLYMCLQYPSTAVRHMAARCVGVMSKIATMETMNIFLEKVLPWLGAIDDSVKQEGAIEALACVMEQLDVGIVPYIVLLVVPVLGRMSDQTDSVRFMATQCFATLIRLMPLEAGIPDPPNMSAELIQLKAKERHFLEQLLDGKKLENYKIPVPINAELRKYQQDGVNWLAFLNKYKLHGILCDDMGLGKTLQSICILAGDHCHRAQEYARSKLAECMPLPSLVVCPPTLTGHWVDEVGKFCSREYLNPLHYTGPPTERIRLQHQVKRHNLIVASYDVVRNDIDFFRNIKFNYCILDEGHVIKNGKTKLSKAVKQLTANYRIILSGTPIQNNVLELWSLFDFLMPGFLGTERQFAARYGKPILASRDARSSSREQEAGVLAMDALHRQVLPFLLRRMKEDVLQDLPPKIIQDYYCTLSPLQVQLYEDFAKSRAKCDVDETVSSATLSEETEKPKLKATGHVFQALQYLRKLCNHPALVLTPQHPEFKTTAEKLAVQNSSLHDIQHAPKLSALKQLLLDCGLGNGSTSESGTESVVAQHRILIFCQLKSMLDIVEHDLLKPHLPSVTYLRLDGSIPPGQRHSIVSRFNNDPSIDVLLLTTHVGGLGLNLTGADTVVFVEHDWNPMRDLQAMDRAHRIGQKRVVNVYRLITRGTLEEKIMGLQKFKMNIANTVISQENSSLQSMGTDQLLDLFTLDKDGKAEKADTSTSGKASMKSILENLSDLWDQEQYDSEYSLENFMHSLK
Chain of UniProt Q9UII2 (Q9UII2 whole entry, looked up): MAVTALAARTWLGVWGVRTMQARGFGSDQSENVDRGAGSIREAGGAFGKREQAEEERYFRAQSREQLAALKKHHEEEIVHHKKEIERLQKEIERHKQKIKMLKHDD
Chain of UniProt Q9Y487 (Q9Y487 whole entry, looked up): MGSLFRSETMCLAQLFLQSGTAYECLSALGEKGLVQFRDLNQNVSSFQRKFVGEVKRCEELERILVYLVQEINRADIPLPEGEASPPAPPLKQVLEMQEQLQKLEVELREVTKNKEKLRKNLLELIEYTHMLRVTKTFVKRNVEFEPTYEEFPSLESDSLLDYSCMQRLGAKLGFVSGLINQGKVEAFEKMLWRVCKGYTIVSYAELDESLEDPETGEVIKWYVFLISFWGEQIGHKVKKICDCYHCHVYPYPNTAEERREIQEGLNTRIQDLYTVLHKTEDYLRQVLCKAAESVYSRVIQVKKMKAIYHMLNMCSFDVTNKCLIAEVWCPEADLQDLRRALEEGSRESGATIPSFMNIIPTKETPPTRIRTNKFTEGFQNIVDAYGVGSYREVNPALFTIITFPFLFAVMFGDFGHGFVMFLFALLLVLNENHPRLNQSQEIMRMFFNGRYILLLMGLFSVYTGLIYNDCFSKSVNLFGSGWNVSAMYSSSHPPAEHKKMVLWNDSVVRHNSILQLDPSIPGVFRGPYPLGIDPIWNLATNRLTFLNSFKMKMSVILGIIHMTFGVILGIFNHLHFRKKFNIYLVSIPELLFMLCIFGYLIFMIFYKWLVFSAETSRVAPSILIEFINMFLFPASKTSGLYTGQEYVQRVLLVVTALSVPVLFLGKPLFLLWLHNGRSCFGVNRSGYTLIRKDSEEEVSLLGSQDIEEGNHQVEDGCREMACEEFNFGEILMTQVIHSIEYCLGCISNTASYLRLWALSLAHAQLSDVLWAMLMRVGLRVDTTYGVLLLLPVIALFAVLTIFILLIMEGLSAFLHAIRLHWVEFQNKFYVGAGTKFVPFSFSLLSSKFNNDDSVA
Chain of UniProt Q9NX46 (Q9NX46 whole entry, looked up): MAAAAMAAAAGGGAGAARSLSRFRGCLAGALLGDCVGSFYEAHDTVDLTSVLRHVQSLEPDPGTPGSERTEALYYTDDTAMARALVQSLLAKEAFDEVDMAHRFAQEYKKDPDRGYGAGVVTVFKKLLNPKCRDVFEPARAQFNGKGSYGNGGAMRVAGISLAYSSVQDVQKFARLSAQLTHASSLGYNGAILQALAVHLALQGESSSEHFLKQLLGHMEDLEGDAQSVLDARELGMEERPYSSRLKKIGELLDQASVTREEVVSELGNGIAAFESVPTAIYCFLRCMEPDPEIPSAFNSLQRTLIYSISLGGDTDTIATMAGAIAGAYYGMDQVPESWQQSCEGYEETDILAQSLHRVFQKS
Chain of UniProt P11766 (P11766 whole entry, looked up): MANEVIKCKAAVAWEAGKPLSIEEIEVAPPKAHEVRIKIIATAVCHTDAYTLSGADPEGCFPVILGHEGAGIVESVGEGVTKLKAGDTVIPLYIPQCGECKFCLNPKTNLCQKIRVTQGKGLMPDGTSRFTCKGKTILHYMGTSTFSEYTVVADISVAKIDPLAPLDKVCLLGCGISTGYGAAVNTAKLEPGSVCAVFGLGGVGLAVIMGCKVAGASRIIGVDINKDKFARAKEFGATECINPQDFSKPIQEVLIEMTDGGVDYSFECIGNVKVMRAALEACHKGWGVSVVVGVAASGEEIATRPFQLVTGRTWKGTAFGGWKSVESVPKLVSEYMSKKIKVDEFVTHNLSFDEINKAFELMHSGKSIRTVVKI
Chain of UniProt P49189 (P49189 whole entry, looked up): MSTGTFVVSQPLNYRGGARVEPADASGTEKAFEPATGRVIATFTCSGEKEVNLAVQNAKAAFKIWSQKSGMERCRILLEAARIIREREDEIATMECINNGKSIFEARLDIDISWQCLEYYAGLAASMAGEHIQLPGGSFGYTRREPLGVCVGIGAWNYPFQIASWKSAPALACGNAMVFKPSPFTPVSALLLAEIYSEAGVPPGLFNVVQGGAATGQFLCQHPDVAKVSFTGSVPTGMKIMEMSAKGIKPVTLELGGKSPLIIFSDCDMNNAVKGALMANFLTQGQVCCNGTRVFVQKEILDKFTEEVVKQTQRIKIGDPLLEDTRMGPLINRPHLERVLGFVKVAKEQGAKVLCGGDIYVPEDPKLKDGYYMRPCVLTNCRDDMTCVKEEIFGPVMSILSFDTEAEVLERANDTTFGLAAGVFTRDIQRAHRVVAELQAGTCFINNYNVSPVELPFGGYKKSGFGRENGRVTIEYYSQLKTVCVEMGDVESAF
Chain of UniProt P24666 (P24666 whole entry, looked up): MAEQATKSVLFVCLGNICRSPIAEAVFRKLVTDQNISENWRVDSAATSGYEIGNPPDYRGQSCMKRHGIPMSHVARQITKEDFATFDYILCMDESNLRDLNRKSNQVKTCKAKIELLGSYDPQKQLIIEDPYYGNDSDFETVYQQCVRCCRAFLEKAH
Chain of UniProt Q9NVI7 (Q9NVI7 whole entry, looked up): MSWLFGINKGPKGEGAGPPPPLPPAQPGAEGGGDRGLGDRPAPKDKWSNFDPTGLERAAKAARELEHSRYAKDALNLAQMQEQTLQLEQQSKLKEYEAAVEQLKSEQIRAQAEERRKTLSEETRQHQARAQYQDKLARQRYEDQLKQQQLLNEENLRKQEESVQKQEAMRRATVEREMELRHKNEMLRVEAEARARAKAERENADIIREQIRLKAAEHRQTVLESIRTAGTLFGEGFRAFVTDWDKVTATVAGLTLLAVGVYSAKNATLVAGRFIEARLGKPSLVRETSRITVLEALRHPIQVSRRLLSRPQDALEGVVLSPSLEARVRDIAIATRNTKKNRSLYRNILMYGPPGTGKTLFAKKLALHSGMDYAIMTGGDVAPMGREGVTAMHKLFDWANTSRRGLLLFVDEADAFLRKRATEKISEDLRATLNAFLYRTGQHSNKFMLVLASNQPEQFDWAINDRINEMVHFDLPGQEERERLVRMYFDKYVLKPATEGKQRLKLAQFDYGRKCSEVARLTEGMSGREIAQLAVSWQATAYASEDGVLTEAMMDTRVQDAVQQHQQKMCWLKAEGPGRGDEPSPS
Chain of UniProt Q96F25 (Q96F25 whole entry, looked up): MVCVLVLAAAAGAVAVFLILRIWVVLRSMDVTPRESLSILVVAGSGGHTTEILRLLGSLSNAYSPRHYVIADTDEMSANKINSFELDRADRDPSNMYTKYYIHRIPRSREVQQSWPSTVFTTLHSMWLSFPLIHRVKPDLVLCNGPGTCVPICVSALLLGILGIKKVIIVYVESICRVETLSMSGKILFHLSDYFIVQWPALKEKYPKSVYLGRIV

Target | log2 fold change (IRAK-1-4 Inhibitor I) | log2 fold change (ibrutinib) | log2 fold change [1] | log2 fold change (ralimetinib) | log2 fold change [2] | log2 fold change [3] | log2 fold change [4] | log2 fold change (pinometostat) | log2 fold change [5] | log2 fold change [6]
ACSL4 (UniProt O60488) | -0.067 | 0.001 | 0 | 0.049 | -0.237 | -0.443 (active) | 0.038 | 0.098 | 0.019 | 0
BOP1 (UniProt Q14137) | -0.039 | 0.01 | -0.083 | 0.041 | 0.119 | -0.068 | 0.031 | 0.021 | 0.01 | -0.078
ASB6 (UniProt Q9NWX5) | 0.106 | -0.108 | 0.039 | 0.343 | -0.274 | -0.055 | 0.069 | -0.031 | 0.059 | –
ATP1A1 (UniProt P05023) | 0.071 | 0.03 | 0.007 | -0.029 | -0.006 | 0.182 | -0.002 | -0.006 | 0.001 | 0.009
BCL9L (UniProt Q86UU0) | -0.045 | 0 | 0.04 | -0.024 | -0.009 | 0.015 | 0.092 | 0.013 | 0.006 | 0.101
ATF7 isoform 6 (UniProt P17544) | -0.031 | 0.199 | 0.183 | 0.089 | -0.042 | 0.138 | -0.14 | 0.019 | -0.082 | 0.22
ATP6V1H (UniProt Q9UI12) | -0.011 | -0.033 | -0.065 | 0.007 | -0.014 | -0.241 (active) | 0.043 | -0.002 | -0.006 | 0.028
ATP5IF1 (UniProt Q9UII2) | 0.121 | 0.012 | 0.018 | -0.1 | 0.099 | 0.056 | -0.048 | -0.06 | 0.009 | -0.006
ATP6V0A2 (UniProt Q9Y487) | -0.006 | -0.026 | -0.017 | 0.057 | -0.01 | -0.297 (active) | 0.049 | 0.054 | 0.008 | 0.003
BRIP1 (UniProt Q9BX63) | 0.017 | 0.12 | -0.073 | 0.006 | 0.039 | -0.036 | -0.064 | 0.084 | -0.01 | 0.333 (active)
ALDH9A1 isoform 3 (UniProt P49189) | 0.059 | 0.025 | 0.003 | -0.047 | -0.004 | 0.019 | -0.022 | -0.013 | 0.028 | -0.003
BTAF1 (UniProt O14981) | 0.021 | 0.029 | 0.022 | -0.043 | -0.168 | -0.131 | 0.01 | -0.011 | 0.003 | -0.087
ADPRHL2 (UniProt Q9NX46) | 0 | -0.021 | -0.025 | -0.021 | -0.088 | 0.08 | -0.038 | -0.015 | -0.126 | -0.002
ABHD11 (UniProt Q8NFV4) | -0.031 | 0.031 | -0.007 | -0.123 | -0.006 | -0.043 | 0.068 | -0.027 | -0.016 | 0.026
ADH5 (UniProt P11766) | 0.038 | 0.011 | 0.014 | -0.097 | -0.02 | 0.05 | -0.041 | -0.05 | 0.01 | 0.019
BZW2 (UniProt Q9Y6E2) | 0.04 | -0.043 | 0 | -0.016 | -0.121 | -0.163 | -0.003 | -0.011 | -0.005 | 0.014
ALDH1B1 (UniProt P30837) | 0.051 | 0.031 | -0.009 | -0.004 | -0.072 | 0.132 | -0.01 | -0.022 | -0.054 | 0.221
ABCC5 (UniProt O15440) | -0.035 | -0.082 | 0 | 0.001 | -0.121 | 0.119 | 0.046 | 0.086 | 0.038 | 0.116
AGPAT3 isoform 3 (UniProt Q9NRZ7) | 0.012 | 0 | -0.024 | -0.02 | -0.001 | -0.071 | -0.001 | 0.034 | -0.011 | 0.03
ATP6AP1 (UniProt Q15904) | -0.02 | 0 | -0.035 | 0.01 | 0.035 | -0.091 | 0.02 | 0.101 | 0.047 | -0.024
ACP1 isoform 2 (UniProt P24666) | -0.082 | -0.028 | -0.013 | 0.009 | -0.264 (active) | -0.109 | -0.039 | 0.073 | -0.061 | -0.296 (active)
ACP2 (UniProt P11117) | 0.047 | 0.033 | -0.012 | -0.012 | -0.03 | -0.205 | -0.026 | 0.027 | 0.02 | -0.006
BMP2K (UniProt Q9NSY1) | 0.003 | 0.071 | 0.559 (active) | 0.058 | -0.028 | -0.027 | 0.085 | -0.008 | 0.023 | -0.009
ATR (UniProt Q13535) | 0.093 | 0.031 | 0.021 | -0.03 | -0.077 | 0.046 | 0.037 | 0.101 | 0.002 | 0.109
ATG4B isoform 2 (UniProt Q9Y4P1) | 0.127 | -0.038 | -0.102 | 0.134 | -0.194 | -0.299 | -0.137 | -0.013 | -0.031 | 0.114
ATAD3A isoform 2 (UniProt Q9NVI7) | -0.005 | 0.08 | -0.075 | 0.009 | -0.023 | -0.468 (active) | 0.075 | 0.082 | 0 | 0.096
BRK1 isoform 2 (UniProt Q8WUW1) | -0.026 | -0.004 | -0.045 | -0.037 | -0.018 | 0.058 | -0.053 | -0.157 | 0.064 | 0.145
APPL1 (UniProt Q9UKG1) | 0.016 | -0.067 | -0.074 | -0.024 | 0.037 | 0.006 | 0.069 | 0.059 | -0.15 | -0.011
ARFRP1 (UniProt Q13795) | -0.083 | 0.031 | 0.02 | 0.004 | -0.041 | -0.028 | -0.073 | 0.017 | -0.044 | 0.075
ALG14 (UniProt Q96F25) | 0.007 | 0.104 | -0.157 | -0.12 | -0.115 | -0.098 | 0.093 | 0.038 | 0.002 | 0.195
